# The panel holds about 79,000 compounds, 15% with a hit somewhere; the sample as a whole holds those more often. Values without a mark were called inactive. The source made the active and inactive calls. Cut-off read from the data, not from the text of the source: active = growth inhibition above about 70%; inactive = the rest.
# Assays:
# [1] = NCI Yeast Anticancer Drug Screen. Data for the rad52 strain (AID 147);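 note: 0% = growth of vehicle-treated control cultures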; conditions: S. cerevisiae rad52 mutant growth inhibition, stronger effect = higher value
# Summary of the method: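 Screen used a yeast mutant impaired in DNA repair. After compound exposure, growth was measured. Values reflect inhibition compared with vehicle-treated cells.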
# [2] = NCI Yeast Anticancer Drug Screen. Data for the wt1 strain (AID 149);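 note: 0% = growth of vehicle-treated wt1 cultures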; conditions: S. cerevisiae wt1 strain (SPY 50644) growth inhibition, stronger effect = higher value
# Summary of the method: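 Measured: growth of wt1 yeast under compound versus vehicle treatment, reported as inhibition.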
# [3] = NCI Yeast Anticancer Drug Screen. Data for the rad50EPP+ strain (AID 151);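 note: 0% = growth of vehicle-treated control cultures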; conditions: S. cerevisiae rad50 mutant strain, stronger effect = higher value
# Summary of the method: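 Exposing the rad50EPP+ strain to each compound, growth was compared with vehicle-only cultures to give inhibition.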
# [4] = NCI Yeast Anticancer Drug Screen. Data for the mgt1 strain (AID 153); conditions: S. cerevisiae mgt1 mutant growth inhibition, stronger effect = higher value
# Summary of the method: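 Genetically defined yeast (mgt1) treated with compound; inhibition of growth expressed against vehicle-treated controls.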
# [5] = NCI Yeast Anticancer Drug Screen. Data for the rad50 strain (AID 155);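 note: 0% = growth of vehicle-only cultures of the same strain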; conditions: S. cerevisiae rad50 strain growth inhibition, stronger effect = higher value
# Summary of the method: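 Growth of the mutant yeast was measured after compound exposure and referenced to vehicle-treated cultures.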
# [6] = NCI Yeast Anticancer Drug Screen. Data for the mec2-1 strain (AID 157); conditions: S. cerevisiae mec2-1 strain, stronger effect = higher value
# Summary of the method: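 Readout is yeast growth inhibition, normalised to vehicle-treated controls, in the mec2-1 strain exposed to compound.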
# [7] = NCI Yeast Anticancer Drug Screen. Data for the CLN2oe strain (AID 163);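 note: 0% = growth of vehicle-only control cultures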; conditions: S. cerevisiae CLN2oe strain, stronger effect = higher value
# Summary of the method: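 Values reflect how much compound exposure reduced yeast growth, referenced to vehicle-exposed cells. Assay organism is a strain with a defined genetic change affecting cell-cycle control.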
# [8] = NCI Yeast Anticancer Drug Screen. Data for the cln2 rad14 strain (AID 165);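 note: 0% = growth equal to vehicle treated cultures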; conditions: S. cerevisiae cln2 rad14 strain, stronger effect = higher value
# Summary of the method: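 Relative to vehicle controls, growth inhibition of compound-treated cln2 rad14 yeast was recorded.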
# [9] = NCI Yeast Anticancer Drug Screen. Data for the bub3 strain (AID 167); conditions: S. cerevisiae bub3 mutant strain, stronger effect = higher value
# Summary of the method: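 Whole-cell yeast assay. The mutant strain was incubated with compounds, and growth inhibition was determined by comparison with vehicle-treated cells.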
# [10] = NCI Yeast Anticancer Drug Screen. Data for the wt2 strain (AID 169);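 note: 0% = growth of vehicle-treated yeast cultures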; conditions: S. cerevisiae wt2 strain growth inhibition, stronger effect = higher value
# Summary of the method: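 Values express reduction in yeast growth under compound treatment, referenced to vehicle-treated cells.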
# [11] = NCI Yeast Anticancer Drug Screen. Data for the mlh1 strain (AID 171);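 note: 0% = growth of vehicle-treated control cultures of the same strain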; conditions: S. cerevisiae mlh1 strain growth inhibition, stronger effect = higher value
# Summary of the method: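 Steps: expose the defined-mutant yeast strain to compound; expose a parallel culture to vehicle; measure growth; express compound effect as inhibition relative to the vehicle culture.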
# [12] = NCI Yeast Anticancer Drug Screen. Data for the sgs1 strain (AID 173);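 note: 0% = growth of vehicle-only control cultures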; conditions: S. cerevisiae sgs1 mutant, stronger effect = higher value
# Summary of the method: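 Treat defined-mutant yeast with compound; measure growth; calculate inhibition relative to vehicle-treated cells.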
# [13] = NCI Yeast Anticancer Drug Screen. Data for the mlh1 rad18 strain (AID 175); conditions: S. cerevisiae mlh1 rad18 strain growth inhibition, stronger effect = higher value
# Summary of the method: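 Test agents were incubated with a yeast strain of defined genotype (DNA damage repair defect). Inhibition of growth was derived by comparison with vehicle-exposed cultures.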
# [14] = NCI Yeast Anticancer Drug Screen. Data for the rad18 strain (AID 177); conditions: S. cerevisiae rad18 mutant growth inhibition, stronger effect = higher value
# Summary of the method: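 A genetically defined yeast mutant impaired in DNA damage repair was treated with test compounds, then its growth was measured against cultures receiving vehicle alone.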
# [15] = at 5.0 µM (retest, dose inferred, filed as 0.5)
# [16] = at 50.0 µM (retest, dose inferred, filed as 5.0)
smiles,measurement,setting,value
Cc1ccc(NC(=O)/C(Cl)=C(\Cl)C(=O)O)cc1C,growth inhibition,[1]; at 1.2 µM,2%
same,growth inhibition,[1]; at 3.7 µM,7%
same,growth inhibition,[1]; at 11.0 µM,42%
same,growth inhibition,[1]; at 33.0 µM,99% (active)
same,growth inhibition,[1]; at 100.0 µM,99% (active)
same,growth inhibition,[2]; at 1.2 µM,-2%
same,growth inhibition,[2]; at 3.7 µM,-3%
same,growth inhibition,[2]; at 11.0 µM,2%
same,growth inhibition,[2]; at 33.0 µM,88% (active)
same,growth inhibition,[2]; at 100.0 µM,98% (active)
same,growth inhibition,[3]; at 1.2 µM,6%
same,growth inhibition,[3]; at 3.7 µM,16%
same,growth inhibition,[3]; at 11.0 µM,77% (active)
same,growth inhibition,[3]; at 33.0 µM,99% (active)
same,growth inhibition,[3]; at 100.0 µM,99% (active)
same,growth inhibition,[4]; at 1.2 µM,4%
same,growth inhibition,[4]; at 3.7 µM,7%
same,growth inhibition,[4]; at 11.0 µM,22%
same,growth inhibition,[4]; at 33.0 µM,99% (active)
same,growth inhibition,[4]; at 100.0 µM,99% (active)
same,growth inhibition,[5]; at 1.2 µM,2%
same,growth inhibition,[5]; at 3.7 µM,7%
same,growth inhibition,[5]; [15],13%
same,growth inhibition,[5]; at 11.0 µM,38%
same,growth inhibition,[5]; at 33.0 µM,99% (active)
same,growth inhibition,[5]; [16],99% (active)
same,growth inhibition,[5]; at 50.0 µM,99.2% (active)
same,growth inhibition,[5]; at 100.0 µM,98% (active)
same,growth inhibition,[6]; at 1.2 µM,6%
same,growth inhibition,[6]; at 3.7 µM,10%
same,growth inhibition,[6]; [15],15%
same,growth inhibition,[6]; at 11.0 µM,24%
same,growth inhibition,[6]; at 33.0 µM,99% (active)
same,growth inhibition,[6]; [16],100% (active)
same,growth inhibition,[6]; at 50.0 µM,99.5% (active)
same,growth inhibition,[6]; at 100.0 µM,99% (active)
same,growth inhibition,[7]; at 1.2 µM,3%
same,growth inhibition,[7]; at 3.7 µM,4%
same,growth inhibition,[7]; at 11.0 µM,13%
same,growth inhibition,[7]; at 33.0 µM,96% (active)
same,growth inhibition,[7]; at 100.0 µM,99% (active)
same,growth inhibition,[8]; [15],8%
same,growth inhibition,[8]; [16],99% (active)
same,growth inhibition,[8]; at 50.0 µM,72% (active)
same,growth inhibition,[9]; at 1.2 µM,7%
same,growth inhibition,[9]; at 3.7 µM,5%
same,growth inhibition,[9]; [15],21%
same,growth inhibition,[9]; at 11.0 µM,20%
same,growth inhibition,[9]; at 33.0 µM,99% (active)
same,growth inhibition,[9]; [16],99% (active)
same,growth inhibition,[9]; at 50.0 µM,99.5% (active)
same,growth inhibition,[9]; at 100.0 µM,99% (active)
same,growth inhibition,[10]; at 1.2 µM,0%
same,growth inhibition,[10]; at 3.7 µM,2%
same,growth inhibition,[10]; at 11.0 µM,11%
same,growth inhibition,[10]; at 33.0 µM,97% (active)
same,growth inhibition,[10]; at 100.0 µM,99% (active)
same,growth inhibition,[11]; at 1.2 µM,1%
same,growth inhibition,[11]; at 3.7 µM,4%
same,growth inhibition,[11]; at 11.0 µM,12%
same,growth inhibition,[11]; at 33.0 µM,96% (active)
same,growth inhibition,[11]; at 100.0 µM,99% (active)
same,growth inhibition,[12]; at 1.2 µM,1%
same,growth inhibition,[12]; at 3.7 µM,6%
same,growth inhibition,[12]; at 11.0 µM,29%
same,growth inhibition,[12]; at 33.0 µM,99% (active)
same,growth inhibition,[12]; at 100.0 µM,99% (active)
same,growth inhibition,[13]; [15],16%
same,growth inhibition,[13]; [16],99% (active)
same,growth inhibition,[13]; at 50.0 µM,99.3% (active)
same,growth inhibition,[14]; at 1.2 µM,0%
same,growth inhibition,[14]; at 3.7 µM,3%
same,growth inhibition,[14]; at 11.0 µM,24%
same,growth inhibition,[14]; at 33.0 µM,99% (active)
same,growth inhibition,[14]; at 100.0 µM,99% (active)

# From PubChem BioAssay (NCI)
